# HT1080 IDH1KD tx – kills HT-1080 cells with IDH1 knockdown; HT-1080 IDH1 knockdown viability, ATP luminescence, 48 h; Potency, µM (highest dose often 46.1 µM), inactives show at the top dose activity, negative = toxicity, usual class: cytotoxic; 2% of 360,000 active;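 note: potency is the fitted concentration of half-maximal effect; 0% = DMSO wells and -100% = cell-free medium wells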
#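 Cytotoxicity counter-line: IDH1KD HT-1080, 48 h, CellTiter-Glo. Curves classed by r2, magnitude and activity.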
# TDP1 cell noCPT – qHTS for Inhibitors of human tyrosyl-DNA phosphodiesterase 1 (TDP1): qHTS in cells in absence of CPT; DT40 Tdp1-/- hTDP1 cells, no CPT, ATP luminescence, 48 h; Potency, µM (top dose mostly 46.2 µM), for inactives: at the highest dose activity change, negative = growth inhibition, actives largely listed as inhibitors; 15% of 420,000 active; note: potency is the fitted concentration of half-maximal effect; nearly all actives have a fitted effect of over 55% in size
#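 Seeded 400 DT40-hTDP1 cells/well (vehicle DMSO, no 20 nM CPT); pinned compounds; ≥48 hr at 37 °C; CellTiter-Glo luminescence as viability measure.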
# 12-LOX inh – inhibitors of human 12S-lipoxygenase ALOX12 | P18054 | purified 12hLO, xylenol orange hydroperoxide absorbance | Potency, µM (titrated, usually from 108 µM), without a hit: top-dose activity change, negative = inhibition, actives largely listed as inhibitors | 1.1% of 580,000 active; note: potency is the fitted concentration of half-maximal effect
# Target sequence (P18054 whole entry, looked up): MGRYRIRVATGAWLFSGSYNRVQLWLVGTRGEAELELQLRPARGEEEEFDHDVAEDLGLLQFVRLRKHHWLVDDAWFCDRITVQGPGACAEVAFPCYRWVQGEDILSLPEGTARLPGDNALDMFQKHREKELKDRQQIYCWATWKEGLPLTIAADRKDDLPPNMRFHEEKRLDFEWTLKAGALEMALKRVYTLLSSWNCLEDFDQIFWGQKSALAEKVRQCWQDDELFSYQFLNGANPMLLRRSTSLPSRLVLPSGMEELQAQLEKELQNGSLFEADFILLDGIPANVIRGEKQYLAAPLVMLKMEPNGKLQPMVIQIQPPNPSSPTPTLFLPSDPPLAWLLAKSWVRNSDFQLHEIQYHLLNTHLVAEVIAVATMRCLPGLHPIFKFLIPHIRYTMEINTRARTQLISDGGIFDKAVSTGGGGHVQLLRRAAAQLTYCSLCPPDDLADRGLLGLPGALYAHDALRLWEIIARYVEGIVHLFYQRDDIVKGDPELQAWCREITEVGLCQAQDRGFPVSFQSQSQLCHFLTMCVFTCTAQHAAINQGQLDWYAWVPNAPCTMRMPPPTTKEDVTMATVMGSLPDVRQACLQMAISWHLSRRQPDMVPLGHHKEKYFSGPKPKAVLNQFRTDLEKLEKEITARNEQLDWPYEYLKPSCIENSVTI
#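 Hydroperoxide product was detected by ferrous iron/xylenol orange as the 573 to 405 nm absorbance ratio. Arachidonic acid at 40 uM (final) was turned over for 30 min at room temperature by 150 nM human 12hLO, pH 7.0 Hepes buffer, after 15 min compound preincubation.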
# DT40 TDP1 CPT – DT40-hTDP1 cell growth loss with CPT; chicken DT40 Tdp1-/-;hTDP1 cells + 20 nM CPT, ATP luminescence, 48 h; Potency, µM (titrated, usually from 46.2 µM), for the others: at the top dose activity change, negative = growth inhibition, hits mostly inhibitors; 12% of 420,000 active; note: potency is the fitted concentration of half-maximal effect; nearly all actives have a fitted effect of over 55% in size
#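 Chicken DT40 Tdp1-/- cells complemented with human TDP1, 400 cells/well, exposed to compounds plus 20 nM camptothecin for at least 48 h at 37 C; viability read as ATP content by CellTiter-Glo luminescence.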
# IL1B secr inh – blocks inflammasome-driven IL-1 beta release | THP-1 LPS/ATP IL-1B secretion, AlphaLISA, 16 h; active compounds read low | activity change, % at 57.5 µM | 4.7% of 360,000 active | AID 743279; in the data active = activity change below about -50%; inconclusive = mostly about -30% to -49%
#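 Secreted IL-1B measured by AlphaLISA bead assay after 16 h compound exposure of THP-1 cells; compounds (final up to 57.5 uM) added 1 h before LPS (250 ng/mL) and ATP (1.25 mM) stimulation; lower signal means less secretion.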
# HT1080NT lethal – kills 2HG-producing HT-1080-NT fibrosarcoma cells; 1.6% of 360,000 active; HT-1080-NT fibrosarcoma viability, CellTiter-Glo ATP luminescence, 48 h; AID 686970; Potency, µM (titrated, usually from 46.1 µM), without a hit: at the highest dose activity, negative = less viability, usual class: cytotoxic;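 note: NT is the 2HG producing partner of a matched IDH1 knockdown line; potency is the fitted concentration of half-maximal effect; 0% = DMSO-treated cells and -100% = media-only wells without cells; nearly all actives have a fitted effect of over 55% in size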
#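 A 48-hour cytotoxicity screen used HT-1080-NT cells plated 2 hours before compound delivery. ATP-based CellTiter-Glo luminescence measured viability, normalized to DMSO and no-cell controls.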
# An asterisk follows results filed as active; i = inactive; u = inconclusive; x = no result shown; [ ] = remark or other dose. This excerpt belongs to a sample that is enriched for hits. Unless noted, calls come from the whole dose curve; as a rule, active = well fitted curve in the direction sought with a large enough effect; inconclusive = small, poorly fitted or top-dose-only effect, or another doubt; inactive = no such curve, though single readings can be large; an effect the other way counts as inactive or inconclusive. Unless noted, % is set by controls: 0 for no effect and ±100 for the full control effect.
SMILES,HT1080 IDH1KD tx,TDP1 cell noCPT,12-LOX inh,DT40 TDP1 CPT,IL1B secr inh,HT1080NT lethal
CC1=C(C(=O)OCc2ccccc2)C(c2ccccc2OC(F)F)NC(=O)N1 (configuration not stated),u,u,-5%,29µM*,-7,-11%
CCOc1ccc(Oc2cc(NC(=O)c3ccco3)cc([N+](=O)[O-])c2)cc1,-7%,16µM*,0%,-22%,-18,-6%
Cc1ccc(CNC(=O)CCc2c(C)nc3c(c(C)nn3-c3ccc(C)cc3)c2C)cc1,0%,12%,14%,-12%,7,3%
CN(C)CCOc1ncnc2c1oc1ccccc12,-17%,-10%,12%,1%,-9,2%
CC(C)(C)c1ccc(OCC(O)CN2CCN(C(=O)c3ccccc3)CC2)cc1 (configuration not stated),0%,21µM*,-61%,16µM*,-6,1%
COc1ccccc1NC(=O)Nc1nc(CC(=O)Nc2ccc(N(C)C)cc2)cs1,1%,u,u,u,u,4%
CCOC(=O)NCc1cccc(CNC(=O)OCC)c1,x,x,-24%,x,x,x
CC(=O)Nc1nc(=S)ss1,14%,-25%,u,-28%,15,23%
CCn1cnnc1-c1nn(C)c2c1CN(C(=O)CCc1ccc(OC)cc1)CC2,x,x,16%,x,x,x
COc1cc(C)ccc1OCc1cc(C(=O)NC(c2ccccn2)C(F)(F)F)no1 (configuration not stated),-9%,u,1%,0.65µM*,-26,0%
O=C(Nc1cccc(S(=O)(=O)Nc2ccccc2F)c1)c1cncn1-c1ccccc1,x,x,-3%,x,x,x
Cc1cccc(NS(=O)(=O)c2ccc(NC(=O)CN(c3cc([N+](=O)[O-])ccc3C)S(C)(=O)=O)cc2)c1,u,u,u,16µM*,u,u
O=C1OC(c2ccccc2)(c2cc(Br)c(O)c(Br)c2)c2ccccc21 (configuration not stated),0%,u,u,-18%,-9,-8%
CCOC(=O)c1scc(-c2ccc(C)cc2)c1S(=O)(=O)Nc1cc(OC)ccc1OC,x,3.7µM*,u,9.2µM*,x,x
O=C(CN1CCCCC1)Nc1nc(-c2ccc(Cl)cc2)cs1,3%,-2%,0%,u,-82*,13%
COc1ccc(CCNC(=O)Cn2nc3n(c2=O)CCCC3)cc1OC,x,x,63%,x,x,x
C[n+]1c2n(c3ccccc31)N=C(c1cc(C(C)(C)C)c(O)c(C(C)(C)C)c1)CS2,7.3µM*,2.6µM*,28µM*,4.1µM*,-100*,23µM*
COC(=O)C[C@H]1CC[C@H](NC(=O)c2ccc(F)cc2)[C@@H](CO)O1,24%,3%,-3%,1%,20,21%
Cc1ccc(C2CCN(C(=S)Nc3cccc(C)c3)C2)cc1 (configuration not stated),-7%,18µM*,u,u,10,1%
CCCCn1nc(C(=O)Nc2cc(C(F)(F)F)ccc2N2CCOCC2)ccc1=O,-8%,3.7µM*,5%,23µM*,-26,-14%
CN(C)c1ncnc2c1ncn2[C@H]1CN(Cc2ccc3c(c2)OCO3)C[C@@H](CO)O1,9%,u,-30%,-5%,-5,0%
O=S(=O)(Cc1cc(Cl)nc(-c2ccccc2)n1)c1ccccc1,u,u,10%,-12%,-70*,2%
CCCCC1Cc2[nH]c(=S)[nH]c(=O)c2C(c2cccc3ccccc23)O1 (configuration not stated),u,u,13µM*,-15%,26,-24%
CCn1c(CCNC(=O)c2ccccc2F)nnc1SCC(=O)N1CCN(c2ccccc2)CC1,x,x,-24%,x,x,x
COc1ccc(NC(C)C(=O)Nc2cc(C(F)(F)F)ccc2N2CCOCC2)c(OC)c1 (configuration not stated),-20%,23µM*,0%,u,-24,-20%
SMILES,HT1080 IDH1KD tx,TDP1 cell noCPT,12-LOX inh,DT40 TDP1 CPT,IL1B secr inh,HT1080NT lethal
c1ccc(C2=Nc3ccccc3NC(c3ccccc3)C2)cc1 (configuration not stated),-23%,15µM*,3%,u,-16,4%
CCc1cc(=O)oc2cc(C)c(CN3CCCCC3)c(O)c12,-1%,-24%,u,-18%,39,-5%
CCOC(=O)c1cnc2c(Cl)c(Cl)ccc2c1NCCOC(=O)CC,x,x,46%,x,x,x
CCN(CC)c1ncn(Cc2c(Cl)cccc2Cl)c2ncnc1-2,u,15µM*,-12%,u,-7,-28%
CCc1nn2c(=O)cc(COC(=O)c3cccc(NC(=O)CCc4ccccc4)c3)nc2s1,x,6.5µM*,u,u,x,x
CNC(=O)NC(=O)C(c1ccccc1)N(C)Cc1ccc(C)cc1 (configuration not stated),x,x,-24%,x,x,x
O=C(c1cc(-c2ccccc2F)n[nH]1)N1CCC2(CCCN(Cc3ccccc3F)C2)C1 (configuration not stated),x,x,23%,x,x,x
Cc1ccc(NC(=O)CN(C)C(=O)c2cccc(-n3cccc3)c2)cc1,4%,-4%,35µM*,15%,-8,0%
CC(C)(C)C(=O)/C=c1\s/c(=C\c2ccc(-c3ccc([N+](=O)[O-])cc3)o2)c(=O)n1CC(=O)NC(N)=O,-15%,23µM*,u,u,40,-20%
CCOc1ccc(-c2nc(N)ncc2-c2ccc(OC)cc2)c(O)c1,1%,u,-30%,u,-8,-8%
Cc1ccc(-c2cc(C(=O)NCCc3ccccc3)c3ccccc3n2)cc1C,x,u,-13%,21µM*,x,x
CCn1nccc1C(=O)N1CCCC(c2noc(COC)n2)C1 (configuration not stated),x,x,38%,x,x,x
Clc1cccc(Nc2ncnc3ccc(Br)cc23)c1,u,u,-5%[57.4 µM],26µM*,-58*,7.9µM*
CCOc1ccc(C2NC(=O)C(C#N)=C(S)N2c2cccc(C)c2)cc1OC (configuration not stated),-2%,u,-8%,u,5,-1%
COc1ccccc1CNC(=O)C(C)(C)c1ccccc1,x,x,-4%,x,x,x
Cc1ccc(S(=O)(=O)N2CCCN(CCS(=O)(=O)CCC(N)=O)CC2)cc1,x,x,-17%,x,x,x
Cc1ccc(Cn2c(O)c(N=NC(=S)Nc3ccccc3F)c3cc(S(=O)(=O)N4CCOCC4)ccc32)cc1,-12%,2.1µM*,-6%,3.7µM*,-12,-12%
C=C(C)CSc1nc2sc3c(c2c(=O)n1C1CCCCC1)CCN(C)C3,u,6.5µM*,-15%,5.8µM*,x,-21%
